Laboratory results as given in the supplement of paper PMC3334620.
Over roughly 33,000 sequences, “E-score (-0.5 to 0.5)” has its median near -0.054; the highest 2% begin near 0.35. Only a selection was taken, and the highest values are over-represented in it overall.

target: T1, Stb5 (UniProt P38699); assay: PBM E-score (8-mer binding enrichment) (E-score (-0.5 to 0.5)); higher = stronger / more preferred TF binding; settings: protein concentration: 200 nM; construct: GST-full length
T1 sequence: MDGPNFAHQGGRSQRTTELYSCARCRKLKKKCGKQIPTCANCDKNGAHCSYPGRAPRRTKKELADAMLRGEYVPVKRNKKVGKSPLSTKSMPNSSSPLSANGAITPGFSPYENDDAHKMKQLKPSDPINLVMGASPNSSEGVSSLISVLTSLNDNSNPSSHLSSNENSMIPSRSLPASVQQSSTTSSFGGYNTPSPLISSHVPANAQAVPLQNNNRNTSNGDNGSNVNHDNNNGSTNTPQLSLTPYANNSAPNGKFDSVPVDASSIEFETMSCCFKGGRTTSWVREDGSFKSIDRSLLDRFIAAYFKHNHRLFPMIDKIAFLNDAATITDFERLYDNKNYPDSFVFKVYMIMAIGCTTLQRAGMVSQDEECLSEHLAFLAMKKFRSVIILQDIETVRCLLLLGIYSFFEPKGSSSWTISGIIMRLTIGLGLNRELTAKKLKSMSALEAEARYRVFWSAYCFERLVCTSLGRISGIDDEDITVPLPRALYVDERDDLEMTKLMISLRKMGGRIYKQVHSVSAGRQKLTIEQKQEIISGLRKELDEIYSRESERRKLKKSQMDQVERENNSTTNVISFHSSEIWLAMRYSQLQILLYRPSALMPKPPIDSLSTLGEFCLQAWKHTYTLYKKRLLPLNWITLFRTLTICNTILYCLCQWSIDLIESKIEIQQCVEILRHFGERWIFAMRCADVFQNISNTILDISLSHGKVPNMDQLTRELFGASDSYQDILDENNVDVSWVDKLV
Method in brief: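 Yeast transcription factors carrying a GST tag, as full-length proteins or DNA-binding domains, were produced by PURExpress in vitro transcription/translation. About 100-200 nM protein was applied to universal all-10-mer Agilent arrays, double-stranded by primer extension on fresh or once-stripped slides. Bound protein was detected with fluorescent anti-GST, and scans were normalised with masliner. The Universal PBM Analysis Suite gave each ungapped eight-base word, pooled with its reverse complement, an E-score, a modified Wilcoxon-Mann-Whitney statistic.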

Sequence	PBM E-score
ATTATACG	0.173
AAGCACCT	-0.21
CCCACCGC	0.221
GAGCGGGA	0.249
GCTTCGAA	-0.0877
CGTCTTAA	-0.0278
ATAGAGTA	-0.0125
CTTGACTA	-0.193
AGGCGATC	-0.302
AGACGGTC	0.142
CCCACAGC	-0.146
CACCGAGG	0.23
ACCTCCGA	0.364
CTTCAAAG	-0.124
GACCGCGC	0.246
GGACCTAA	0.365
CGGCATGC	0.273
AGATAGAC	-0.0476
ACTCGGTA	-0.00538
ACCATCCA	-0.118
ACACACCC	0.0669
TACACCTA	-0.109

Sequence	PBM E-score
ACGGGCAC	0.105
AAAACACT	0.0252
ACACGGTA	0.144
ATAATACA	0.0704
AGGACCGA	0.33
AGACACCC	-0.231
CTCTTGAC	-0.182
GACCTCTC	-0.126
ACTTCGCT	-0.0885
AATGTGCC	0.145
ACGCCGCG	0.361
CCGCGGCA	0.367
CGGTACCA	0.39
CTGCATCA	-0.327
CACGGACA	0.211
GGGACATA	0.132
GGTTTGGA	0.0254
ACCCTCCG	0.134
CGCAGTTC	0.00085
AGGGTTAC	-0.0791
CGACTTAA	-0.0485
CGCACCGC	0.352

Sequence	PBM E-score
GATCGGAC	0.415
CCCCGCAC	0.236
GATGCCCA	-0.136
CGAACCCG	0.103
CAAAGTGG	-0.254
ATAACTCC	0.429
TCCGGACA	0.259
GTCCCATA	-0.0984
AGCCTTAA	-0.0403
ACTCCGAC	0.425
CAGGCCGG	0.11
CTAGTACC	0.226
CGCTCTAC	-0.0196
CGTGTTTA	0.112
GGGGTTAC	0.397
GTTACTTA	0.0421
AATGACTC	-0.235
ATACCGCG	0.33
CGAGTTAC	-0.104
ACCGCCAG	0.368
CCGCCGCA	0.301
ACAGTACG	-0.197

Sequence	PBM E-score
CCTCCTTC	-0.213
AAGGGCAT	-0.336
CCTGATCC	-0.125
GAATTCTA	-0.248
AGCGGAGC	0.31
TGACGCAA	-0.174
ACGCTTAG	-0.072
AAGGCGCT	0.109
GAATCTCA	-0.131
AGGCGGGG	0.38
AACCATCG	0.041
ACGCCCGC	0.28
ATAGCCGG	0.373
AAAACGCC	0.368
CCACCGCC	0.282
CATTACCG	0.205
AAACTCCT	0.0448
TCAAGTAA	-0.0626
AGGGCTCA	-0.23
ATTGCCGC	0.351
